The values that follow come from ChEMBL document CHEMBL4513216, “Probing the Open Global Health Chemical Diversity Library for Multistage-Active Starting Points for Next-Generation Antimalarials” (ACS Infect Dis, 2020).

The campaign covered roughly 69,000 compounds. About 8,600 (12%) showed an effect of 50% or more. The list comes from a sample in which strong results are over-represented; it also holds similar structures and randomly drawn compounds.

In this assay the test system is Plasmodium berghei. The assay is described as follows: Screen against P. berghei liver stage (PbLuc), transformed with Luciferase, at 10uM. The assay is classed as functional, HepG2. To be noted: tested at 10 uM.
In the case of `CN1CCN(c2ccccc2NC(=O)NCCc2ccc(O)cc2)CC1`, the INHIBITION is on record as 35.1%.
The result for `Cc1cc(NC(=O)NCc2nccn2C)ccc1OC(C)C` reads 37.1%; that for `CC1=Nc2c(c(=O)[nH]n2C(C)C)C(c2ccsc2)S1` (stereo not drawn), 30%.
`CN1CCOCC12CCN(Cc1nccs1)CC2`: the INHIBITION turned out to be 0.804%.
Take `O=C(CC1CC1)N1C[C@@H](O)[C@H](N2CCN(c3ccccc3)CC2)C1`: the INHIBITION turned out to be 30.25%.
Regarding `O=C([C@@H]1CCO[C@@H]2CCN(CC3CC3)C[C@H]21)N1CCCCO1`, the INHIBITION amounted to 61.5%.
The result for `COCCN1C(=O)CC[C@@H]2[C@@H]1CCN2S(=O)(=O)C1CC1` reads 43.9%; that for `O=C(N1CCOCC1)[C@@]12CCO[C@@H]1CCN(CC1CCCC1)C2`, 53.4%; that for `C[C@@H]1CN(C(=O)CCN2CCCC2)CC[C@@]1(O)C1CCOCC1`, 25.4%.
For the compound `O=C(O)c1cc(NS(=O)(=O)c2ccc(Cl)s2)ccc1N1CCOCC1`, the INHIBITION is on record as 20%.
The result for `CO[C@@H]1CCN(Cc2nccs2)C[C@@H]1Cc1ccccc1` reads 62.5%; that for `Cc1nccn1CCCNc1nccnc1C#N`, 12.9%.
As for `CN(Cc1ccc(N2CCOCC2)cc1)Cc1noc(C(C)(C)C)n1`, the figure is -8.51%; as for `CC(C)Nc1ncnc2c1CCN(C(=O)Cc1ccccn1)CC2`, 8.69%.
As for `COCCCC1CCN([C@@H]2c3ccccc3C3(CCNCC3)[C@H]2O)CC1`, the figure is 17.5%.
For the compound `Cc1nn(CC(=O)N2CCN(Cc3cnn(C)c3C)CC2)cc1Br`, the INHIBITION is reported as -5.92%.
The result for `CS(=O)(=O)c1cccc(OCC(=O)N2CCCC2c2ccc[nH]2)c1` (stereo not drawn) reads 61.6%.
`Cc1ccc(C(=O)NCc2cc(F)ccc2N2CCCN(C)CC2)o1`: the INHIBITION was determined as 42.1%.
Take `O=C(C1CCCC1)N1CCC(C2CCN(Cc3ccc(Cl)cc3)C2)CC1` (stereo not drawn): the INHIBITION is 67.3%.
With `COc1ncc(C2(O)CCN(Cc3cc(F)ccc3F)CC2)c(OC)n1`, the INHIBITION was 24.8%.
As to `CC(C)Cn1cc(C(=O)NC2CCS(=O)(=O)C2)c2ccccc2c1=O` (stereo not drawn), the INHIBITION is listed as 28.6%.
The result for `NC(=O)C1CCN(C(=O)C2SCCc3sccc32)CC1` (stereo not drawn) reads 69.7%; that for `COCCOCC(=O)N1C[C@@H]2CC[C@H](Oc3ccccc3)[C@@H]2C1`, 7.52%.
`Cc1ccc(-n2ccnc2-c2cn(C3CCNCC3)nn2)c(Cl)c1`: the INHIBITION is on record as 45.8%.
As to `CCNC(=O)[C@@H]1C[C@@H](NC(=O)Cc2ccccn2)CN1CCCSC`, the INHIBITION stood at 41.8%.
For the compound `COCCN1CCC2(CC1)CC(NC(=O)C1CC1)c1ccccc1O2` (stereo not drawn), the INHIBITION is on record as 16.1%.
With `CN1CCCc2cc(CNC(=O)c3ccc(-n4cnnc4)cc3)ccc21`, the INHIBITION is listed as 37.4%.
On to `N#Cc1cccc(CS(=O)(=O)NCCC(O)c2ccccc2)c1` (stereo not drawn), for which the INHIBITION is on record as 24.5%.
Turning to `CN1CCc2c(CNc3ncccn3)n[nH]c2C1`, the INHIBITION is recorded as 27.5%.
On to `Cc1ncc(-c2ccnc(N3CCC[C@@H]3CO)n2)c(-c2cccnc2)n1`, for which the INHIBITION stood at 20.4%.
As for `CN(C)c1nc2c(c(=O)[nH]1)CCN(C(=O)C1CCCO1)C2` (stereo not drawn), the figure is 6.26%.
On to `NC(=O)C1CCN(C(=O)CCCc2nnc(-c3ccccc3)o2)CC1`, for which the INHIBITION is recorded as 33.7%.
Take `Cc1nc2n(n1)CC(Nc1ncnc3c1CCC3)CC2` (stereo not drawn): the INHIBITION was 41.5%.
As for `Cc1cc(C(F)(F)F)nn1CC(C)C(=O)Nc1cccnc1` (stereo not drawn), the figure is 15.1%; as for `CSCCC(C)(O)CNS(=O)(=O)Cc1ccc(F)cc1` (stereo not drawn), 44.9%.
The result for `CN1CC(C(=O)NCc2ccnc(-n3cccn3)c2)CC1=O` (stereo not drawn) reads -0.7%; that for `CCc1ccc(C2CC(=O)Nc3cc(OC)c(NS(C)(=O)=O)cc32)o1` (stereo not drawn), 61.5%.
`CC(=O)N1CCc2c(nc(N(C)C)nc2N(C)CC2CCCO2)C1` (stereo not drawn): the INHIBITION turned out to be 41.4%.
As for `COc1ccccc1OC1CCN(c2ccncc2)CC1`, the figure is -2.93%.
With `C[C@@H]1CN(c2ccc(Cl)cn2)CC[C@@]1(O)C1CCOCC1`, the INHIBITION is reported as 17.215%.
Turning to `Cc1nc(C)n(CC2CCCCN2CC(=O)Nc2nnc(C)s2)n1` (stereo not drawn), the INHIBITION was 4.71%.
Regarding `Cc1ncn(-c2cc(N3CCN(S(C)(=O)=O)CC3)ncn2)c1C`, the INHIBITION is listed as 51.5%.
The result for `O=c1[nH]nc(CNCc2ccc(OC34CCCN(CC3)C4)cc2)[nH]1` (stereo not drawn) reads 21.085%; that for `CC(C)S(=O)(=O)N1CCC(c2[nH]ncc2S(C)(=O)=O)C1` (stereo not drawn), 37.6%; that for `O=C(N1CCOCC1)[C@@]12CCO[C@@H]1CCN(CC1CCCCC1)C2`, 24.5%.
For the compound `CCc1ccccc1CN1CCn2nc(CNC(C)=O)cc2C1`, the INHIBITION is given as 22%.
Take `CCS(=O)(=O)N1Cc2c(Cn3ccnc3)nn(C(C)C)c2C1`: the INHIBITION was determined as 65.1%.
On to `O=C(Nc1cnn(CC(F)F)c1)c1cccc(-n2cnnn2)c1`, for which the INHIBITION is given as 20.6%.
`Cc1nn(C)c(C)c1C1COCCN1C(=O)CSC(C)(C)C` (stereo not drawn): the INHIBITION turned out to be 37.6%.
As for `c1cnnc(N2CCCC(NCc3cccc4c3OCO4)C2)c1` (stereo not drawn), the figure is 53.7%; as for `COCCOc1ccc(NC(=O)C2CC(=O)N(C3CC3)C2)cn1` (stereo not drawn), 4.71%; as for `COc1nc2c(cc1C(=O)NCc1noc(-c3ccco3)n1)CCC2`, 55%.
Consider `CC(C)=CCCC1(C)CCC(=O)N(CCNc2nc(C)cc(=O)[nH]2)C1` (stereo not drawn), for which the INHIBITION is listed as 18.5%.
